Consider 91 molecules from PubChem BioAssay AID372 (MTDP, 2006).

Each structure is given as a SMILES string. The whole screen tested about 100,000 compounds, of which about 770 (0.77%) were called active. The sample holds actives, similar compounds and a random draw of the others, so the mix is not that of the screen. Cut-off read from the data, not from the text of the source: active = inhibition above about 50%; inactive = the rest.

This assay addresses Gag-Pol polyprotein (Human immunodeficiency virus type 1 group M subtype B (isolate HXB2)) (UniProt P04585). As to the kind of experiment: RNase H inhibition, HIV 1 Gag Pol polyprotein, FRET biochemical assay, screening (AID 372). As to conditions: HIV-1 RT RNase H, FRET RNA/DNA substrate fluorescence; at 10 µM; active compounds read high.
In the case of `O=C1NC(=S)S/C1=C\c1ccc(O)c(O)c1`, the inhibition – broadly, the change of the read-out against control, counted positive when it falls – was 78% (active).

For the molecule `Cc1ccc(-c2cc(C(F)(F)F)n3nc(C(N)=O)c(Cl)c3n2)cc1`, the inhibition is 11% (inactive).

As for `COc1ccc(N2C(=O)/C(=C\c3ccc([N+](=O)[O-])o3)C(=O)NC2=S)cc1`, the inhibition is 43% (inactive).

`NC1=NC(=O)/C(=C/c2ccc(OC(=O)c3cccc4ccccc34)cc2)S1`: the inhibition was 20% (inactive).

In the case of `O=C1NN(c2ccc(I)cc2)C(=O)/C1=C\c1ccc(F)cc1`, the inhibition is 0% (inactive).

As to `O=C(Nc1ccc(-c2nc3ccccc3o2)c(O)c1)c1ccc(-c2cccc(Cl)c2)o1`, the inhibition was 10% (inactive).

Take `O=C(N/N=C\c1ccc(OC(=O)c2ccc(Br)cc2)cc1)c1ccc(Br)cc1`: the inhibition was 14% (inactive).

Take `Cc1ccc(C)n1-c1cccc2cccnc12`: the inhibition is 67% (active).

Take `O=C(Nc1cccc(O)c1)c1cc2nc(-c3ccc(Cl)cc3)cc(C(F)(F)F)n2n1`: the inhibition was 11% (inactive).

`O=C(NC(=S)Nc1ccc(-c2nc3ccccc3o2)cc1)c1cccs1`: the inhibition was 55% (active).

For the molecule `O=C(Nc1nnc(CSCc2ccccc2F)s1)Nc1ccc(Cl)cc1Cl`, the inhibition is 53% (active).

On to `CCc1ccc(NC(=O)C(CC)c2ccccc2)cc1` (stereo unspecified), for which the inhibition is 44% (inactive).

Regarding `O=C(Nc1ccc2oc(-c3cccc4ccccc34)nc2c1)c1cc([N+](=O)[O-])ccc1Cl`, the inhibition is 21% (inactive).

Consider `Cc1c(Cl)c(=O)oc2cc(OCc3ccc(Cl)cc3)ccc12`, for which the inhibition is 3% (inactive).

As for `O=C(Nc1cccnc1)c1cccc(Cl)c1Cl`, the inhibition is 5% (inactive).

As for `O=C(/C=C\c1ccc(-c2cc(Cl)ccc2Cl)o1)c1ccccc1`, the inhibition was 40% (inactive).

Regarding `COc1ccc(/C=C2\C(=O)NC(=O)N(c3ccccc3)C2=O)cc1I`, the inhibition is 39% (inactive).

With `COc1ccc(C(=O)NC(=S)Nc2ccc(C)c(Cl)c2)cc1[N+](=O)[O-]`, the inhibition was 5% (inactive).

In the case of `CCOc1ccc(N(CC(=O)Nc2c(C)cccc2C)S(C)(=O)=O)cc1`, the inhibition is 18% (inactive).

For the molecule `Cc1ccc(S(=O)(=O)c2nc(N)sc2Cl)cc1`, the inhibition was 30% (inactive).

For `CS(=O)(=O)N1CCN(Cc2ccccc2Cl)CC1`, the inhibition is 0% (inactive).

Regarding `O=C1NC(=O)N(Cc2ccco2)C(=O)/C1=C\c1ccc(-c2ccc(Br)cc2)o1`, the inhibition is 53% (active).

As for `O=C(N1CCN(c2c(F)c(F)c(C(F)(F)F)c(F)c2F)CC1)C12CC3CC(CC(C3)C1)C2`, the inhibition was 7% (inactive).

Consider `CCOc1ccc(N(CC(N)=O)S(=O)(=O)c2ccc(SC)cc2)cc1`, for which the inhibition was 0% (inactive).

For `O=[N+]([O-])c1ccc(C=Nc2ccc(F)cc2)s1`, the inhibition was 21% (inactive).

As to `COC(=O)c1c(NC(=O)c2ccccc2Br)sc(C)c1C`, the inhibition is 23% (inactive).

For `Cc1ccc2cc(C)c(NCc3ccccn3)nc2c1`, the inhibition was 6% (inactive).

For `CC(=O)c1cccc(NC(=O)C2CCCCC2)c1`, the inhibition is 0% (inactive).

For `CCOc1ccccc1NC(=O)c1c(NC(=O)c2ccco2)sc2c1CCC(C)C2` (stereo unspecified), the inhibition was 7% (inactive).

As for `CCOc1ccc(C(=O)NC(=S)Nc2ccc(C)cc2)cc1Br`, the inhibition is 11% (inactive).

Turning to `CC1CCN(C(=O)c2ccc(N(C)S(=O)(=O)c3ccccc3)cc2)CC1`, the inhibition was 51% (active).

`Cc1ccccc1-c1nc2c3c4c(sc3ncn2n1)CCCCC4`: the inhibition was 8% (inactive).

As to `CCOc1ccc(-c2nc3cc(NC(=S)NC(=O)c4ccccc4C)ccc3o2)cc1`, the inhibition was 61% (active).

For `Cc1cc(C)c(N2C(=O)c3ccc(-c4nc5ccccc5c(=O)o4)cc3C2=O)c(C)c1`, the inhibition was 54% (active).

Consider `CCOC(=O)c1c(NC(C)=O)sc2c1CCN(C(=O)OCC)C2`, for which the inhibition was 9% (inactive).

`CCOc1ccc(NC(=O)c2c(N)sc(-c3ccccc3)c2C)cc1`: the inhibition was 23% (inactive).

With `CCCC(C)C(=O)Nc1cccc(C)c1C` (stereo unspecified), the inhibition is 10% (inactive).

In the case of `CCN1CCN(CC(O)COc2ccc(C(C)(C)C)cc2)CC1` (stereo unspecified), the inhibition is 0% (inactive).

Turning to `Cn1c(/C=C/c2cccc(Oc3ccccc3)c2)c([N+](=O)[O-])c(=O)n(C)c1=O`, the inhibition was 54% (active).

In the case of `CCOc1ccc(/C=C2\SC(=S)N(Cc3ccccc3)C2=O)c(OCC)c1`, the inhibition was 12% (inactive).

On to `O=C(/C=C/c1ccccc1F)c1c(-c2ccccc2)c2cc(Cl)ccc2[nH]c1=O`, for which the inhibition was 48% (inactive).

Consider `COc1cc(NC(=O)c2ccc(C(C)(C)C)cc2)ccc1NC(=O)c1cc2ccccc2o1`, for which the inhibition was 7% (inactive).

With `Cc1ccc(S(=O)(=O)c2nc(Nc3ccccc3C)sc2Cl)cc1`, the inhibition was 59% (active).

As for `O=C1CC(c2ccc(Cl)cc2)CC2=C1C(c1ccccc1F)Nc1ccccc1N2` (stereo unspecified), the inhibition is 0% (inactive).

With `COc1ccccc1/C=N\N(C)c1nc(-c2ccccc2)cc(-c2ccccc2)n1`, the inhibition is 17% (inactive).

Regarding `CC(C)(C)C1=CC(Cl)=C(C(C)(C)C)C(=O)C1=O`, the inhibition was 5% (inactive).

As for `CC(=O)N1N=C(c2ccc(N(C)C)cc2)CC1c1ccccc1` (stereo unspecified), the inhibition was 11% (inactive).

On to `CCOC(=O)C1=C(C)N=c2s/c(=C/c3ccc(-c4cccc(C(F)(F)F)c4)o3)c(=O)n2C1c1cccs1` (stereo unspecified), for which the inhibition is 6% (inactive).

For `CCOc1ccc(NC(=O)c2c(NC(=O)C(C)(C)C)sc3c2CCCC3)cc1`, the inhibition was 13% (inactive).

For the molecule `COc1ccccc1/C=C1/SC(=NCc2ccccc2)N(Cc2ccccc2)C1=O`, the inhibition is 28% (inactive).

Regarding `CC(C)(C)c1cc(C(=O)N/N=C\c2ccncc2)n[nH]1`, the inhibition was 3% (inactive).

On to `O=C(O)C1Nc2ccc(F)cc2C2C=CCC12` (stereo unspecified), for which the inhibition is 12% (inactive).

With `COc1cc(-c2nc3sc4c(c3c(=O)[nH]2)CCCC4)ccc1OCc1cccc(F)c1`, the inhibition is 56% (active).

Turning to `Cc1cc(C)n(-c2ccc(N3CCOCC3)nn2)n1`, the inhibition was 11% (inactive).

Turning to `CCOc1ccc(N(CC(=O)N2CCC(C)CC2)S(=O)(=O)c2ccccc2)cc1`, the inhibition is 8% (inactive).

With `Cc1cc(NC(=O)CSc2nnc3c4ccccc4n(C)c3n2)no1`, the inhibition is 4% (inactive).

In the case of `O=C(NC(=S)Nc1cccc(-c2nc3cc(Cl)ccc3o2)c1)c1ccc(F)cc1`, the inhibition is 57% (active).

`CCOC(=O)c1c(NC(=O)c2cc(-c3ccc(OC)cc3)nc3ccccc23)sc2c1CCCCC2`: the inhibition was 5% (inactive).

As for `O=C(Nc1ccc(F)cc1F)c1sc2ccccc2c1Cl`, the inhibition was 16% (inactive).

Take `Cc1cc(C)n(S(=O)(=O)c2ccc(Cl)c(Cl)c2Cl)n1`: the inhibition was 23% (inactive).

`CCc1ccc(-c2nc(-c3ccccn3)no2)cc1`: the inhibition is 15% (inactive).

Turning to `O=C(Nc1ccc(Cl)c(-c2nc3ccccc3o2)c1)c1cccc(Br)c1`, the inhibition is 1% (inactive).

Turning to `CC(=O)Nc1ccc(C(=O)NCc2ccco2)cc1`, the inhibition is 57% (active).

On to `O=C(O)c1c(-c2ccccc2)oc2ccc(OCc3ccccc3)cc12`, for which the inhibition was 0% (inactive).

With `CC1=NN(c2ccc(S(N)(=O)=O)cc2)C(=O)/C1=C\c1ccc(-c2ccc(Br)cc2)o1`, the inhibition was 59% (active).

As for `O=C(Nc1ccc2nn(-c3cccc([N+](=O)[O-])c3)nc2c1)c1ccccc1`, the inhibition is 22% (inactive).

Take `Cc1ccc(NS(=O)(=O)c2cc(Cl)ccc2Cl)c(C)c1`: the inhibition is 20% (inactive).

For `COc1ccc(C(=O)Nc2cccc(-c3nc4cc(C)ccc4o3)c2)cc1[N+](=O)[O-]`, the inhibition is 1% (inactive).

In the case of `CC(=O)/C(=C(/C)O)c1ncc(-c2ccccc2)s1`, the inhibition is 12% (inactive).

Turning to `CN1C(=O)/C(=C/c2cccn2-c2ccc([N+](=O)[O-])cc2)SC1=S`, the inhibition is 42% (inactive).

In the case of `CCOc1ccc(C(=O)NC(=S)Nc2ccc3oc(-c4cccc(F)c4)nc3c2)cc1[N+](=O)[O-]`, the inhibition is 58% (active).

As for `O=C(Nc1ccc2nn(-c3ccc(F)cc3)nc2c1)c1ccc(Cl)c([N+](=O)[O-])c1`, the inhibition was 52% (active).

As for `Cc1cccc(NC(=O)C(=O)NNC(=O)c2ccccc2C)c1`, the inhibition was 4% (inactive).

On to `CC(=O)Nc1cccc(NC(=O)c2cc(Cl)ccc2Cl)c1`, for which the inhibition was 56% (active).

Turning to `O=C(NC(=S)Nc1nc(-c2cccc([N+](=O)[O-])c2)cs1)c1ccc(Cl)cc1`, the inhibition was 35% (inactive).

As for `Cc1ccc(SCC(=O)N2CCCC2)cc1`, the inhibition is 6% (inactive).

For the molecule `COc1ccc2oc(=O)c(-c3csc(Nc4ccccc4Br)n3)cc2c1`, the inhibition was 8% (inactive).

Turning to `CCN(CC)c1ccc(C(=O)Nc2cc(Cl)cc(Cl)c2)cc1`, the inhibition was 20% (inactive).

Turning to `CCOc1ccc(-n2c(O)c(C3=c4cc(Br)ccc4=NC3=O)sc2=S)cc1`, the inhibition is 9% (inactive).

For `O=[N+]([O-])c1ccc(NC(=S)Nc2ccccc2)c(O)c1`, the inhibition was 2% (inactive).

Consider `CCOC(=O)C1=C(C)N=c2s/c(=C\c3cc(Br)c(OCc4ccccc4Cl)c(OC)c3)c(=O)n2C1c1ccccc1Cl` (stereo unspecified), for which the inhibition was 0% (inactive).

Regarding `COC(=O)c1ccccc1NS(=O)(=O)c1ccc(NC(C)=O)cc1`, the inhibition is 4% (inactive).

Turning to `O=C(Nc1ccc2oc(-c3ccccc3)nc2c1)c1ccc2ccccc2c1`, the inhibition was 19% (inactive).

`COc1ccc(CNC(=O)C(=O)Nc2ccccc2F)cc1`: the inhibition was 15% (inactive).

In the case of `O=C1NC(=O)N(c2ccccc2)C(=O)/C1=C\c1cccn1-c1ccc([N+](=O)[O-])cc1`, the inhibition is 22% (inactive).

On to `O=C(N/N=C/c1c[nH]c2ccccc12)c1cc(O)cc(O)c1`, for which the inhibition is 8% (inactive).

As for `N#Cc1c(N2CCCCC2)ncc2cc3ccccc3nc12`, the inhibition is 0% (inactive).

With `Cc1ccc(N(CC(=O)O)S(=O)(=O)c2ccccc2)cc1Cl`, the inhibition is 4% (inactive).

Regarding `COc1ccc(-c2nnc(N)s2)cc1`, the inhibition was 7% (inactive).

On to `O=C(N/N=C/c1cccc(O)c1O)c1cc(O)cc(O)c1`, for which the inhibition was 86% (active).

`CC1=C(C(=O)OC2CCCCCC2)C(c2ccc(C)cc2)NC(=O)N1` (stereo unspecified): the inhibition was 36% (inactive).
